The list is not random: actives were taken first. Their share in the collection is about 1.2%.
ABHD5 PLIN5 PPI = ABHD5-PLIN5 protein interaction inhibition; inhibition, % at 4 µM; 360,000 tested, 0.78% active; Split G. princeps luciferase complementation, luminescence, 4 h; AID 602281; Q00G26+Q8WTS1;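 active = inhibition above the mean inhibition across every tested compound plus 3 SD, cut at about 22% in these data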;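 note: 0% = DMSO only wells and the 100% control is not disclosed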
NOD2-RIPK2 inh = inhibitors of human NOD2-RIPK2 interaction; O43353; inhibition, % at 4.98 µM; 360,000 tested, 0.38% active; CHO BLA complementation NOD2-RIPK2, CCF4 ratio; in the data active = inhibition above about 21%;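 note: 0% = vehicle only and 100% = reference blocker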
TLR9-MyD88 block = inhibitors of human TLR9-MyD88 binding; inhibition, % at 4.98 µM; CHO BLA complementation TLR9-MyD88, CCF4 FRET ratio; Q9NR96+Q99836; 340,000 tested, 0.21% active;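 active = inhibition above the mean over all tested compounds plus 3 SD, cut at about 21% in these data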;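 note: 0% = DMSO only wells and 100% = clavulanate BLA inhibitor control wells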
TLR4-MyD88 BLA = TLR4-MyD88 interaction inhibition in cells. HeLa CL3-4 TLR4/MyD88 BLA complementation, FRET ratio. 200,000 tested, 0.18% active. inhibition, % at 8.4 µM. O00206+Q99836; in the data active = inhibition above about 25%;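 note: 0% = vehicle and 100% = reference inhibitor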
ABHD5-PLIN5 conf = confirmation of human ABHD5-PLIN5 interaction inhibitors; 2,200 tested, 67% active; biochemical ABHD5-PLIN5 interaction, luminescence; shares compounds with ABHD5 PLIN5 PPI; inhibition, % at 4 µM; in the data active = inhibition above about 23%;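 note: 0% = DMSO vehicle wells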
HNF4 split-luc = active in HNF4 split-luciferase counter-screen for ABHD5-PLIN5 inhibitors | HNF4 dimerization, luminescence, biochemical | inhibition, % at 4 µM | shares compounds with ABHD5 PLIN5 PPI | 2,200 tested, 77% active;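 active = mean inhibition across replicate wells exceeding the computed hit threshold, cut at about 13% in these data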;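 note: light from luciferase halves that rejoin when HNF4 fusion proteins dimerize; 0% = DMSO only wells and the 100% control is not given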
Target sequence (P41235 whole entry, looked up, the tested form may be a part): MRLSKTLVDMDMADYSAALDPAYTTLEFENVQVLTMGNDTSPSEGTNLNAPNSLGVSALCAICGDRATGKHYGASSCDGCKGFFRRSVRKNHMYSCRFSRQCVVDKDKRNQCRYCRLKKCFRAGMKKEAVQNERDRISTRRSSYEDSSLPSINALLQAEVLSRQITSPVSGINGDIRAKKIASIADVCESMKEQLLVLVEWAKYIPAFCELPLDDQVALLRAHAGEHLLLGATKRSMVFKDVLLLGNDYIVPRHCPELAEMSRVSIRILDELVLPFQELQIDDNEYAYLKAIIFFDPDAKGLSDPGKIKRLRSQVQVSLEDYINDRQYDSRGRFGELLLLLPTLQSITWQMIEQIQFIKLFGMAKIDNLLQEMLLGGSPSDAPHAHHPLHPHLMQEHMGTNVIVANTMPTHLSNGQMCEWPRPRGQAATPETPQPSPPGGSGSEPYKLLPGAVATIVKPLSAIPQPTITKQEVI
* marks the source's active call; other numbers are inactive results; / = no result given; ! = not confirmed by another sample.

SMILES	ABHD5 PLIN5 PPI	NOD2-RIPK2 inh	TLR9-MyD88 block	TLR4-MyD88 BLA	ABHD5-PLIN5 conf	HNF4 split-luc
Cc1cc(C)cc(C(=O)N2CC(=O)Nc3ccccc32)c1	-3	15	-7	-1	/	/
CCC(=O)Nc1cccc(C(=O)c2ccccc2)c1	3	-8	-4	0	/	/
COc1cccc(NC(=S)NC2CC(C)CC(C)(C)C2)c1 (stereo not drawn)	-7	7	-1	/	/	/
Cn1cc(CN2C[C@H]3CC[C@H]2C3)c(-c2ccccc2F)n1	-6	-7	-13	-11	/	/
CN(Cc1ccco1)C(=O)CCc1nc2sc3c(c2c(=O)[nH]1)CCCC3	24*	2	-6	/	26*	43*
O=S(=O)(/C(=C\c1ccc(C(F)(F)F)cc1)c1nc2ccccc2[nH]1)c1ccccc1	86*	19	-10	/	101*	96*
O=C1c2cccc3c(O)ccc(c23)C(=O)N1Cc1ccco1	45*	15	9	20	24*	53*
COC1=CC(=O)C(OC)=C(OC)C1=O	26*	-5	-19	/	52*	73*
CCCCCCCCNS(=O)(=O)CCNC1CC1	-3	-9	-5	/	/	/
CCCSc1cc(NCCOC(C)=O)c([N+](=O)[O-])c2nonc12	-13	-2	-1	-6	/	/
CC(=O)Oc1c(Cl)c(N2CCOCC2)c(OC(C)=O)c2ccccc12	36*	-6	1	-5	79*	8
Brc1ccc2nc(-c3ccccc3)c(Cc3ccsc3)n2c1	-10	-6	/	/	/	/
COc1cccc(CNCCc2c[nH]c3ccccc23)c1OCc1ccc(F)cc1	19	-2	5	13	/	/
C=CCn1cccc(/C=C/C(=O)c2ccc(C(C)(C)C)cc2)c1=S	46*	7	1	14	75*	90*
O=C(Nc1ccccc1)c1ccc2nc(-c3ccco3)c(-c3ccco3)nc2c1	30*	0	7	2	49*	32*
O=C(NCc1ccco1)c1ccc(C(=O)NCc2ccco2)cc1	2	3	0	/	/	/
CC(=O)c1c(OCC(=O)O)ccc2c(C)cc(=O)oc12	6	-7	2	5	/	/
CC(C)(C)NC(=O)C(c1cc2ccccc2o1)n1c(=O)c(-c2ccco2)nc2ccccc21 (stereo not drawn)	79*	3	/	/	84*	16*
C#CCOCCOCCOCCNc1nc(N2CCN(C(=O)[C@H]([C@@H](C)CC)n3cc(CCCN=C(N)N)nn3)CC2)nc(N2CCN(C(=O)[C@H](CCCCN)n3cc(CCC(=O)O)nn3)CC2)n1	-6	-6	-7	-10	/	/
O=c1[nH]c(/C=C\c2cccc(Cl)c2)nc(O)c1[N+](=O)[O-]	51*	1	-8	/	88*	75*
O=C(/C=C\c1ccccc1OC(=O)c1ccccc1F)c1cc2ccccc2o1	70*	3	-1	7	100*	98*
C/C(=N\NC(=S)NC1CCCCC1)c1cccc(C(F)(F)F)c1	9	-12	0	/	/	/
C=CCC(Nc1ccccc1)C12C=CC(O1)C(C(=O)OC)=C2C(=O)OC (stereo not drawn)	26*	17	-1	10	86*	90*
COc1ccccc1CCNC(=O)Cn1ccc2cc(S(=O)(=O)N3CCC(C)CC3)ccc21	3	-2	4	/	/	/
O=C(O)c1cccc(Nc2ccc3nonc3c2[N+](=O)[O-])c1	-5	2	-10	/	/	/
SMILES	ABHD5 PLIN5 PPI	NOD2-RIPK2 inh	TLR9-MyD88 block	TLR4-MyD88 BLA	ABHD5-PLIN5 conf	HNF4 split-luc
Cc1nc2ccccc2c(N)c1C(=O)/C=C/c1ccccc1	34*	4	-2	/	41*	37*
O=C(O)CCc1ccc(-c2ccc(Br)cc2)o1	29*	-4	-3	-14	24*	71*
CN(C)Cc1c(O)ccc2c1O/C(=C\C=C\c1ccccc1)C2=O	29*	2	-8	/	20	24*
CC1(C)CC(=O)C(C(C2=C(O)CC(C)(C)CC2=O)c2ccc([N+](=O)[O-])cc2)C(=O)C1 (stereo not drawn)	-3	-8	-12	-10	/	/
O=C(NCc1ccco1)c1ccc2c(c1)C(=O)c1ccccc1-2	33*	2	6	1	46*	49*
C=CCNC(=O)/C(C#N)=C/c1cc(Br)ccc1OC	43*	6	-4	-8	56*	45*
COc1cc(CNc2ccc3c(c2)CCC3)cc(OC)c1O	39*	-5	-10	-3	57*	89*
O=S1(=O)C[C@H](N2CCOCC2)[C@@H](COCc2ccccc2)N1	-6	-1	/	/	/	/
CCN(CC)C(=O)C1=C(C)N(Cc2ccc(C(C)(C)C)cc2)C(=O)C(CC(=O)NCCCN(C)C)C1 (stereo not drawn)	-3	-4	7	/	/	/
O=C1C(=Cc2cccc(F)c2)Cc2ccccc21	24*	-76	/	/	28*	23*
O=C1C(=Cc2ccccc2[N+](=O)[O-])Cc2ccccc21	28*	9	9	/	51*	46*
Cc1cccc2sc(N(CCCN(C)C)C(=O)CCc3ccccc3)nc12	26*	8	-11	-3	20	6
COc1cccc(CNc2nc3cc(-c4ccc(C(=O)N5CCN(C)CC5)cc4)sc3c(=O)n2C)c1	24*	-3	/	/	6	11
O=C(CSc1nccc(-c2cccs2)n1)Nc1ccccc1	3	4	-4	/	/	/
CCC1(C)N=C(c2ccc3c(c2)OCO3)CC(c2ccccc2O)N1 (stereo not drawn)	50*	2	6	7	91*	65*
CN(C)CCCN(C(=O)c1ccc2c(c1)OCCO2)c1nc2ccc(Cl)cc2s1	14	-7	4	/	/	/
CC(C)c1ccc(NC(=O)c2csnn2)cc1	24*	-3	-8	5	0	3
Cc1cc(C(=O)CN2C(=O)NC3(CCCCC3C)C2=O)c(C)n1Cc1cccs1 (stereo not drawn)	2	-11	-6	-18	/	/
COc1cccc(C(=O)/C=C/Nc2ccc(S(=O)(=O)Nc3cccc(C(C)=O)c3)cc2)c1	7	1	14	-5	/	/
Cc1ccc(OCC(=O)NNC(=O)c2cccnc2)cc1C	-1	-3	4	6	/	/
O=c1c2ccccc2nc2ccc(NCc3ccco3)nn12	31*	2	3	-6	72*	80*
O=C(OCC(=O)N1CCN(C(=O)c2ccco2)CC1)c1cc(-c2ccc(Cl)c(Cl)c2Cl)nc2ccccc12	1	-3	-5	2	/	/
COC(=O)CC1C(=O)NCCN1C(=O)c1cc(OC)c(OC)cc1OC (stereo not drawn)	-7	-5	6	/	/	/
Fc1cccc(Cc2c(-c3ccco3)nc3ccc(Cl)cn23)c1	75*	13	/	/	21	53*
Cc1nnsc1C(=O)Nc1ccc(S(=O)(=O)N2CCCC(C)C2)cc1 (stereo not drawn)	-8	-2	-4	/	/	/

Screening data deposited in PubChem by The Scripps Research Institute Molecular Screening Center.
